Sampled rows, rich in hits. Any-hit rate of the full collection: about 2.2%.
Ba/F3 V617F tox = lowers viability of Ba/F3 cells expressing EpoR and JAK2V617F; ATP luminescence; inhibition, % at 5.6 µM; 220,000 tested, 1.1% active; AID 1446;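 active means inhibition above the campaign mean plus 3 SD over all tested compounds, cut at about 24% in these data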;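 further: cytokine-independent growth of Ba/F3 cells driven by EpoR plus mutant JAK2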
KLF5 inhibitor = suppresses KLF5 promoter-driven expression; DLD-1 KLF5 promoter-luciferase reporter, luminescence; inhibition, % at 5 µM; 290,000 tested, 0.23% active; AID 1700;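 active means inhibition above a per-plate limit of that plate's mean compound inhibition plus 3 SD, cut at about 60% in these data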;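 further: higher means less KLF5 promoter-driven luciferase light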
IEC-6 cytotox = IEC-6 cytotoxicity, counter-screen for KLF5 inhibitors | inhibition, % at 5 µM | luminescence viability | 290,000 tested, 0.78% active; in the data active means inhibition above about 22%
BaF3 parental = parental Ba/F3 viability inhibition as JAK2V617F counter-screen | 220,000 tested, 1.1% active | CellTiter-Glo ATP luminescence | inhibition, % at 5.6 µM;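 active means inhibition above a per-campaign cutoff, the mean inhibition of all tested compounds plus 3 SD, cut at about 27% in these data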
aSyn UTR inh = 5' untranslated region of α-synuclein, MLPCN primary screen; alpha-synuclein 5'UTR reporter, inhibitor activity; inhibition, % (tested at 7.5 µM); 300,000 tested, 0.82% active; AID 1813; in the data active means inhibition above about 60%;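 further: H4 neuroglioblastoma cells stably carrying SNCA 5'UTR luciferase fusion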
APP 5UTR inh = APP translation inhibition; AID 1285; SH-SY5Y APP 5'UTR-luciferase reporter, luminescence; 190,000 tested, 0.82% active; inhibition, % at 2 µM;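 active means inhibition above a set limit, derived from the sample mean plus 3 SD, cut at about 45% in these data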
Numbers stand for hits; 0 = inactive; ? = inconclusive; - = no result shown.

SMILES	Ba/F3 V617F tox	KLF5 inhibitor	IEC-6 cytotox	BaF3 parental	aSyn UTR inh	APP 5UTR inh
CCN(CCO)c1ccc(N=Nc2cc(C)[nH]n2)cc1	0	0	0	0	102	-
CC(=O)Nc1ccc(NC(=O)/C(Cl)=C/c2ccccc2)cc1	0	0	0	93	0	0
Cc1ccc(C)c(Nc2c([N+](=O)[O-])cc(C(=O)N3CC(=O)Nc4ccccc43)cc2[N+](=O)[O-])c1	0	0	0	0	78	0
Cc1nc2ncccn2c1-c1csc(Nc2ccccc2)n1	0	0	0	0	0	0
COc1ccc(CNCCC(c2ccc(OC(C)C)cc2)c2ccccc2OC)cc1 (centres undefined)	-	0	0	-	133.6	-
O=C(Nc1ccc(N2CCCCCC2)cc1)c1ccccc1Cl	0	0	0	0	0	0
Cc1ccc(C(=O)Nc2ncc3c(Cl)cccc3n2)cc1	0	0	0	0	65	0
Nc1nc(-c2ccc3c(c2)CCCC3)c(CC(=O)O)s1	-	0	0	-	0	-
Cc1ccc(-c2cc(C(=O)N3CCCC3)no2)cc1	0	0	0	0	?	0
Cc1cc(C)c[n+](CC(=O)c2c(C)cc(C)c([N+](=O)[O-])c2C)c1	-	0	0	-	0	-
CC12CC3(C)CC(C)(C1)CC(C(=O)NCCc1ccc(S(N)(=O)=O)cc1)(C2)C3	-	0	0	-	0	-
O=C(c1ccccc1)c1coc2c1C(=O)c1ccccc1C2=O	0	0	0	0	0	0
COc1cccc(OC)c1C(=O)NCCc1ccccc1	-	-	-	-	0	-
COc1ccc(S(=O)(=O)c2ccc(OC)cc2)cc1	0	0	0	0	0	0
O=C(CNC(=O)c1ccccc1Br)N/N=C/c1cc(Br)ccc1O	0	0	0	0	70	0
COc1ccc(/C=N/NS(=O)(=O)c2ccc(C)cc2)cc1OC(=O)c1ccccc1	0	0	0	0	-	0
COc1ccc(OC)c(/C=N/NC(=O)c2[nH]nc3c2CCc2ccccc2-3)c1	0	0	0	0	0	0
CC1(C)Cc2c(sc(NC(=O)COc3ccc(Cl)cc3Cl)c2C(N)=O)C(C)(C)N1	-	0	0	-	62	-
CC(C)(Oc1ccc(Cl)cc1)C(=O)OCC(=O)NCCc1ccccc1	-	0	0	-	0	-
Cc1ccccc1NS(=O)(=O)c1cc2c3c(c1)CC(=O)N3CCC2	-	0	0	-	0	-
CCCN(C(=O)CSCc1ccc(Cl)cc1)c1c(N)n(Cc2ccccc2)c(=O)[nH]c1=O	-	-	-	-	0	-
CC(=O)c1c(N2CCCCC2)nc(=S)n(-c2ccccc2)c1C	0	0	0	41	0	0
O=C1c2ccccc2C(=O)N1CC1=NCCc2ccccc21	0	0	0	42	0	0
Nc1cc(=O)[nH]c(SCc2nc3ccccc3n2Cc2ccccc2)n1	0	0	0	0	0	46.3
CCCCCCCNC1=CC(=O)CC(c2ccccc2)C1 (centres undefined)	27.8	0	0	36.4	0	0
SMILES	Ba/F3 V617F tox	KLF5 inhibitor	IEC-6 cytotox	BaF3 parental	aSyn UTR inh	APP 5UTR inh
CC(C)c1ccc(C2C3=C(COC3=O)Nc3cc4c(cc32)OCO4)cc1 (centres undefined)	71.1	71.8	90.3	77.2	122.9	95.0
Cc1csc(=Nc2cccnc2)n1CC1CCCCC1	0	0	0	0	0	0
COc1cc(/C=N/O)ccc1OCc1ccc(Cl)cc1	0	0	0	0	0	0
COc1ccc(CNCC(O)COc2cccc3c2OC(C)(C)C3)cc1 (centres undefined)	0	0	0	28.7	0	0
CCOc1cccc(/C=N/NC(=O)c2cccnc2)c1O	-	94.3	0	-	0	-
O=C(N/N=C/c1ccccn1)c1cccs1	0	0	0	0	0	0
O=Cc1ccc2cccnc2n1	0	0	0	0	0	0
CCn1c(N)nc2c1c(=O)n(C)c(=O)n2C	0	0	0	0	0	0
COc1cccc(OCCNC(=O)c2cccc(OC)c2)c1	0	0	0	0	0	45
CCCC(=O)NCCc1cc(OC)c(OC)cc1Br	0	0	0	0	0	0
Cc1cc(NC(=O)Cc2ccccc2)c2ccccc2n1	39.1	0	0	72.8	0	0
CCN(CC)CCNC(=O)c1cc2c(=O)n(CC)c3ccccc3c2s1	-	0	0	-	0	-
CCCCc1c(O)c2ccccc2n(CCCC)c1=O	0	0	0	0	0	0

Screening results as filed in PubChem.
